Screens deposited in PubChem BioAssay by Paczesny and Yang Labs, IUPUI and University of Michigan.
Shown is part of a subset that was picked to be rich in hits.
ST2 IL33 inh = inhibitors of human ST2 (IL1RL1) binding to IL-33, primary screen, biochemical, AlphaLISA. AlphaLISA ST2-Fc/biotin-IL-33 interaction, 1 h. inhibition, % for hits at 17 µM. actives 2.3% (n = 78,000). AID 1259354, 2018; in the data active = inhibition above about 30%
Target sequence (Q01638 whole entry, looked up): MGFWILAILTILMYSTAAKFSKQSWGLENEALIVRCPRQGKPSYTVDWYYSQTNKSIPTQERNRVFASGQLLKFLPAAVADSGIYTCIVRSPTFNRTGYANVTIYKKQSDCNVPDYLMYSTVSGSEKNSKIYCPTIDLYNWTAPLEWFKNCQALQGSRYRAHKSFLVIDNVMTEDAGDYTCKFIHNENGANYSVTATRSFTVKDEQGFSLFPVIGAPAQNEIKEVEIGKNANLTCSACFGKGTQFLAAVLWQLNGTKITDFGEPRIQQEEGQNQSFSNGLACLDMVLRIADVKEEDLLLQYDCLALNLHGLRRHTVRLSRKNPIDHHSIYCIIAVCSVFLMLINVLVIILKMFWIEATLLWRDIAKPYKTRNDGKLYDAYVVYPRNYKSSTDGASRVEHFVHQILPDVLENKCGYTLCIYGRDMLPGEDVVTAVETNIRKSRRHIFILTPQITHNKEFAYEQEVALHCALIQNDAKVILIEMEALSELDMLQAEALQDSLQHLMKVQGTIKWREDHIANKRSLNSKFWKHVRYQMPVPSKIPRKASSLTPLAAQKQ
Numbers without * were called inactive; i = inactive.

SMILES	ST2 IL33 inh
O=C(CCC1CCCN(C(=O)CSc2ccccc2)C1)Nc1ccc(C(F)(F)F)cc1 (stereo not drawn)	i
COC(=O)[C@@H]1Cc2ncn(Cc3ccc(Cl)cc3)c2CN1C(=O)COc1ccccc1	i
O=C(c1nc(N2CCCC2)nc2c1CCCC2)N1CCN(Cc2ccc3c(c2)OCO3)CC1	32.0%*
CCOC1=NC2Nc3ccc(Cl)cc3N(C)C2C1c1ccc([N+](=O)[O-])cc1 (stereo not drawn)	36.0%*
CC(=O)c1ccc(NC(=O)c2noc3c2CC(C(C)(C)C)CC3)cc1 (stereo not drawn)	i
c1ccc(CN2CCC(Nc3nncc(-c4cc5ccccc5o4)n3)C2)cc1 (stereo not drawn)	i
CCOC(=O)C(C)(C)N(Cc1ccccc1F)S(=O)(=O)c1ccc(Br)cc1	i
CC1=C(C(=O)Nc2ccccc2)C(c2cccc(O)c2)n2ncnc2N1 (stereo not drawn)	i
CCOc1cc(C2C3=C(Nc4c2c(=O)n(C)c(=O)n4C)c2ccccc2C3=O)ccc1O (stereo not drawn)	i
Cc1ccc(C(C)C)c(OCCn2nnc3ccccc32)c1	i
O=S(=O)(NCc1ccc(F)cc1)c1cccc2cccnc12	i
N#Cc1cccc(NC(=O)c2ccc3c(Cl)c4c(nc3c2)CCCC4)c1	i
O=C1NC(c2cccc(Br)c2)Nc2ccccc21 (stereo not drawn)	i
Cc1ccc(Cl)cc1-c1ccc(/C=C/[N+](=O)[O-])o1	51.0%*
O=C(COc1ccccc1)Nc1cccc(Cl)c1	i
CC(C)NC(=O)C(Cc1ccccc1)NS(=O)(=O)c1cccs1 (stereo not drawn)	i
O=C(Nc1ccccc1)c1ccc(S(=O)(=O)N2CCCCC2)cc1	i
O=C(COc1ccc(Br)cc1Br)NCC1CCCO1 (stereo not drawn)	i
N#Cc1nc(COc2ccccc2F)oc1N1CCCCC1	53.0%*
CCCc1cnc(C)nc1N1CC(N2CCCCC2C)C1 (stereo not drawn)	i
NC(=O)c1ccc(NC(=O)C2CCN(C(=O)Cc3ccccc3)CC2)cc1	i
COc1ccc2cc(C(=O)Nc3ccccc3)c(=Nc3ccc(C#N)cc3)oc2c1	i
CC(C)c1cc(C(=O)N(Cc2nccn2C)C2CC2)nc(N)n1	i
O=[N+]([O-])c1cccc2ccc(N3CCCCC3)nc12	30.0%*
O=C(c1ccc2c(c1)N(Cc1ccccc1F)C(=O)CS2)N1CCC2(CC1)OCCO2	i
SMILES	ST2 IL33 inh
C=CCOc1ccc(/C=C2\C(=O)N(c3ccc(Cl)c(C(=O)O)c3)N=C2C)cc1OC	i
CC(=O)N[C@H]1CC[C@]2(C)CC[C@@H]([C@H](C)C(=O)NCCN3CCCC3)[C@H](O)[C@H]2[C@@H]1C	i
COc1cccc(CN2CCCC(O)(CN3CCn4cccc4C3)C2=O)c1OC (stereo not drawn)	i
CCOc1ccc(N(CC(=O)N2CCOCC2)S(=O)(=O)c2ccc(OC)c(OC)c2)cc1	i
O=C(c1ccc(-c2nnc(-c3ccccc3)o2)cc1)N1CCCCC1	i
O=C(Nc1ccc(Nc2ccccc2)cc1)C1CC1c1ccccc1 (stereo not drawn)	30.0%*
O=C1CC(c2ccccc2)CC2=C1C(c1cccnc1)Nc1ccc3ccccc3c12 (stereo not drawn)	i
O=C1CC(N2CCOCC2)C(=O)N1c1cccc(Cl)c1 (stereo not drawn)	i
O=C(O)c1ccc(NC2=CC(=NS(=O)(=O)c3ccccc3)c3ccccc3C2=O)cc1	48.0%*
Cc1ccc(/C=C2/Sc3ccccc3N(CC(=O)NCc3ccccn3)C2=O)cc1	32.0%*
N#Cc1ccccc1NC(=O)c1ccc(F)cc1	i
COC(=O)[C@@H]1Cc2ncn(Cc3ccc(OC)cc3)c2CN1Cc1ccc(OC)cc1	89.0%*
NS(=O)(=O)c1ccc(CCNC(=O)c2ccc([N+](=O)[O-])cc2Cl)cc1	i
N#Cc1nc(-c2ccc(F)cc2)oc1N1CCOCC1	i
O=C(O)CCC(=O)N1N=C(c2cccs2)CC1c1ccc(F)cc1 (stereo not drawn)	i
CS(=O)(=O)c1ccc(CN2C[C@H](O)C[C@H]2c2nc(-c3ccc(OC(F)(F)F)cc3)no2)cc1	32.0%*
O=C(O)CCc1nc2c(cnn2-c2ccccc2)c(=O)[nH]1	i
COC(=O)C1=C(NC(=O)c2ccc(Cl)cc2)CCS1	i
CNc1ncnc2c1C(c1cccc([N+](=O)[O-])c1)c1c(NC)ncnc1O2	i
COc1ccc(CN2C[C@H](O)C[C@H]2c2nc(CS(=O)(=O)c3ccc(C)cc3)no2)cc1	i
Cc1ccc(C)c(N(CC(=O)Nc2ccccc2C(=O)NCc2ccccc2)S(C)(=O)=O)c1	i
O=C(CO)Nc1c(-c2ccccc2)c2cc(Br)ccc2[nH]c1=O	i
Cc1cccc(N2C(=O)CC(Sc3nccc(C)n3)C2=O)c1 (stereo not drawn)	i
COc1cc(/C=C2\C(=O)Nc3ccc(Br)cc32)cc(OC)c1O	i
N#C/C(=C\c1ccc(O)c(O)c1)C(=O)Nc1ccccc1	i
SMILES	ST2 IL33 inh
Cc1ccn2c(NC3CCCC3)c(-c3ccccn3)nc2c1	38.0%*
Clc1nc(NCCCN2CCOCC2)nc(N(c2ccccc2)c2ccccc2)n1	i
CCn1c(C2CCNCC2)nn(Cc2ccc3c(c2)OCO3)c1=O	i
O=C(O)c1ccc(S(=O)(=O)c2ccc3c(c2)C(=O)N(c2nccs2)C3=O)cc1	i
OCCn1c(-c2ccc(Cl)cc2)csc1=Nc1ccccc1	61.0%*
COc1ccc(-n2nc(C(=O)N3CCCCC3C)c3c4ccccc4n(C)c3c2=O)cc1Cl (stereo not drawn)	97.0%*
O=C1CC(Nc2ccc(N3CCOCC3)cc2)C(=O)N1c1cccc([N+](=O)[O-])c1 (stereo not drawn)	47.0%*
CCOC(=O)C1CCCN(C(=O)c2cn(CC(C)C)c(=O)c3c2c2ccccc2n3C)C1 (stereo not drawn)	i
Cc1ccc(N2CC(NC(=O)Cc3cccc(C)c3)CC2=O)cc1 (stereo not drawn)	i
O=C(CNS(=O)(=O)c1cccs1)NCc1cccnc1	79.0%*
COc1ccccc1C(=O)Oc1ccc2c(c1)C(C)=CC(C)(C)N2	i
Cc1ccccc1N1CCN(C2CCCN(C(=O)c3ccc4ccccc4c3)C2)CC1 (stereo not drawn)	i
O=C(NCCCN1CCCCC1)c1cc(=O)[nH]c2ccc(S(=O)(=O)N3CCCCC3)cc12	i
Cc1nnc(Nc2cccc(C(F)(F)F)c2)[nH]c1=O	i
Cn1nccc1C(=O)NCCNC(=O)c1ccnn1C	i
Cn1c(=O)c2c(nc(N3CCN(c4ccccn4)CC3)n2Cc2ccc(Cl)cc2)n(C)c1=O	i
CC12CC(NC(=O)N1C1CCCCC1)c1cc(Br)ccc1O2 (stereo not drawn)	i
Cc1ccc2oc(-c3ccc(NC(=O)c4ccccc4Cl)cc3O)nc2c1	i
CCOC(=O)c1cc(C)nc(N2CCc3[nH]nc(-c4cccc(F)c4)c3C2)n1	i
CCC1Oc2ccccc2N(CC(=O)NCCCN(CC)CC)C1=O (stereo not drawn)	i
COc1ccc(-c2nc3s/c(=C\c4ccc(OC)c(OC)c4)c(=O)n3n2)cc1	38.0%*
COc1cccc(/C=C2\C(=O)Nc3ccc(Br)cc32)c1OC	i
COc1cccc(OC)c1OC	i
CN1CCN(S(=O)(=O)c2ccc([N+](=O)[O-])cc2)CC1	i
COc1ccc(Br)cc1CC(=O)O	i
Cc1ccc(C(=O)N2CCCC2)cc1[N+](=O)[O-]	i
Cc1cc(C)n(-c2n[nH]c(=O)c3ccccc23)n1	i
O=c1oc(/C=C/c2cccs2)nc2sc3c(c12)CCCC3	i
Cc1ccc(C(=O)c2ccccc2C(=O)O)c(C)c1	i
